Screening results as filed in PubChem BioAssay.
SMARCA2 activ = SMARCA2 (BRM) function activators, primary screen, cell-based, luminescence, high throughput. activation, % at 9.1 µM. actives 1% (n = 370,000). AID 652017, 2013. MG213 cells, MMTV-luciferase reporter, dexamethasone, overnight; in the data active = activation above about 7.8%;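 also: 0% = vehicle wells and 100% = reference activator wells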
DAX1 inh-1 = DAX1 (NR0B1) inhibitors, primary screen, cell-based, HEK293, Gal4-DAX1, luciferase luminescence; Nuclear receptor subfamily 0 group B member 1 (Homo sapiens), P51843; HEK293 Gal4-DAX1 luciferase reporter; inhibition, % at 6.75 µM; actives 0.99% (n = 340,000); AID 504766, 2011;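 active = inhibition above the mean over all tested compounds plus 3 SD, cut at about 4.2% in these data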;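 also: 0% = DAX1-transfected cells with DMSO and 100% = empty-vector control cells with DMSO; inhibition shows as a rise in luminescence from relieved DAX1 repression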
Target sequence (P51843 207-470 limits assumed): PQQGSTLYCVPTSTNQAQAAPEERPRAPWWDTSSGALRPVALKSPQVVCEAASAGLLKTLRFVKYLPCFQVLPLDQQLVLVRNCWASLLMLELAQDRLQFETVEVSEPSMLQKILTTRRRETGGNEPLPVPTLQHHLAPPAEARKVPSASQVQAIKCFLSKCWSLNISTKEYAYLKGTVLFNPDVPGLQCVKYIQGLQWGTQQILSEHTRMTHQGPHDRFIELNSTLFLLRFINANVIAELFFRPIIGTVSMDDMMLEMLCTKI
DAX1 inh-2 = DAX1 (NR0B1) inhibitors on StAR promoter, primary screen, cell-based, luminescence, SF-1 (NR5A1), full-length DAX-1; inhibition, % at 6.8 µM; actives 1.1% (n = 370,000); HEK293T StAR-luciferase reporter, SF-1/DAX-1 repression relief;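 active = inhibition above the mean over all tested compounds plus 3 SD, cut at about 3.6% in these data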;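 also: 0% = DAX-1 cells with DMSO and 100% = cells lacking DAX-1 with DMSO; higher inhibition means more luminescence from relief of DAX-1 repression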
ssDAF12 agonist = S. stercoralis DAF-12 nuclear receptor activators, primary screen, cell-based, luminescence, HEK293, GRIP1 co-expression, lit1-tk-luc. Nuclear hormone receptor DAF-12 (Strongyloides stercoralis). HEK293 ssDAF-12/GRIP1 lit1-tk-luc reporter; % of 3 µM dafachronic acid response. activation, % at 6.8 µM. actives 1% (n = 370,000). AID 652126, 2013;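 active = activation above the mean over all tested compounds plus 3 SD, cut at about 0.9% in these data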;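 also: 0% = DMSO-only wells and 100% = 3 µM delta7-dafachronic acid wells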
hcDAF-12 act = H. contortus DAF-12 nuclear receptor activators, primary screen, cell-based, luminescence, HEK293, lit1-tk-luc reporter | AID 652067, 2013 | actives 1.4% (n = 370,000) | HEK293 hcDAF-12 lit1-tk-luc reporter; 0% DMSO, 100% Δ7-dafachronic acid | activation, % at 6.8 µM;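 active = activation above the mean of all tested compounds plus 3 SD, cut at about 5.5% in these data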;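 also: 100% = response to 3 µM Δ7-dafachronic acid high control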
hgDAF12 agonist = H. glycines DAF-12 receptor agonists, primary screen, cell-based, luminescence, HEK293, GAL4 fusion, UAS-luciferase | AID 687014, 2013 | activation, % at 6.8 µM | HEK293 GAL4-hgDAF12 UAS-luciferase reporter, agonist luminescence; normalized to butyrate control | Nuclear hormone receptor DAF-12 (Heterodera glycines), GAL4 fusion | actives 1.8% (n = 370,000);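 active = activation above a cutoff set at the mean of all screened compounds plus 3 SD, cut at about 10% in these data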;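 also: 0% = DMSO wells and 100% = sodium butyrate wells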
An asterisk follows results filed as active; · = not tested or not shown. Rows were chosen to be rich in hits. Some 4.8% of all compounds tested hit in one or more screens of this group.

SMILES	SMARCA2 activ	DAX1 inh-1	DAX1 inh-2	ssDAF12 agonist	hcDAF-12 act	hgDAF12 agonist
CCS(=O)(=O)N1CCN(Cc2ccccc2OC)CC1	-3	0	1	1.2*	1	-1
COc1cc(OC)cc(-c2c(C#Cc3ccsc3)c3cc(-c4ccc(C(N)=O)cc4)ccc3n2C)c1	-1	2	0	-1	-1	0
COC(=O)c1scc(C)c1NC(=O)Cc1ccccc1	-2	0	-1	-1	-1	2
Cc1ccc2cc(C3CC(c4cccs4)=NN3S(C)(=O)=O)c(Cl)nc2c1 (centres undefined)	-2	-3	0	-1	-3	1
Cc1ccc2[nH]c(=O)c(CN(CCCN(C)C)C(=S)NCCc3ccccc3)cc2c1	-1	1	0	-2	-1	-1
CCC(C)(C)NC(=O)/C=C/c1cnc2ccccc2n1	5	0	1	0	4	10
Cc1ccc(-c2cnco2)cc1	-2	6.3*	0	-2	2	-2
CCn1nc(C(=O)OCC(=O)Nc2nc(-c3ccc(OC)cc3)cs2)c2ccccc2c1=O	3	3	1	0	2	11*
Clc1cccc(N/N=C/c2ccc(N3CCOCC3)cc2)c1	3	1	1	-1	2	2
CC(C)N1CCc2c(sc(NC(=S)NC(=O)c3ccccc3)c2C#N)C1	3	2	1	-2	8.3*	4
CN=C1S/C(=C/c2cn(CC(=O)OC)c3ccccc23)C(=O)N1C	-1	2	-1	1.7*	3	2
CC(=O)c1ccc(N2CCN(S(=O)(=O)c3cc4[nH]c(=O)c(=O)[nH]c4cc3C)CC2)cc1	-1	0	1	-1	-2	11*
Clc1ccc(-c2nnc(CCc3ccccc3)o2)c(Cl)c1	6	3	2	0	5.8*	8
O=C(Cc1ccc(Br)cc1)Nc1ccc(Cl)cc1	-2	0	0	-2	0	4
CN(C)c1ccc(/C=N/c2cc(-c3ccccc3)nn2-c2ccccc2)cc1	4	4	1	0	1	7
Cc1nc2ccc(NS(=O)(=O)c3ccc(F)c(C)c3)cc2[nH]1	-3	-3	-1	-2	-3	-5
Cc1cccc(C(=O)Nc2cccc(OC(=O)c3cccc(C)c3)c2)c1	6	2	1	0	4	13*
CCOC(=O)NC(=O)c1cn(Nc2ncc(Cl)cc2C(F)(F)F)c(=O)[nH]c1=O	-3	6.2*	0	-2	0	-1
Nc1ccc(-c2nnc(-c3ccc(N)cc3)o2)cc1	5	4.4*	2	0	2	7
CC1CC(NC(=O)c2c(O)nc3sccn3c2=O)CC(C)(C)C1 (centres undefined)	-1	6.4*	2	0	-2	4
COc1cc(OC)cc(-c2nc3ccccc3c(=O)n2OC(=O)c2ccccc2C)c1	-3	-1	0	-1	-1	12*
CC(=O)Nc1ccccc1OCC(=O)NC(C)c1ccccc1 (centres undefined)	2	-1	0	1.0*	4	1
COc1ccccc1C(=O)Nc1nnc(C)s1	6	1	1	-1	2	6
Cc1ccc(-c2nc3ccccc3n2C)o1	1	1	3.8*	0	4	11*
Cc1nc2c(-c3ccc(Cl)cc3)cnn2c2c1CCC2	1	0	0	2.1*	3	3
